# DAX1 inh-1: inhibits human nuclear receptor DAX1. HEK293 Gal4-DAX1 luciferase reporter, luminescence. hit rate 0.99% among 340,000. AID 504766. inhibition, % at 6.75 µM;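 active = inhibition above the mean over all tested compounds plus 3 SD, cut at about 4.2% in these data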;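 also: 0% = DAX1-transfected cells with DMSO and 100% = empty-vector control cells with DMSO; inhibition shows as a rise in luminescence from relieved DAX1 repression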
# Target sequence (P51843 207-470 limits assumed): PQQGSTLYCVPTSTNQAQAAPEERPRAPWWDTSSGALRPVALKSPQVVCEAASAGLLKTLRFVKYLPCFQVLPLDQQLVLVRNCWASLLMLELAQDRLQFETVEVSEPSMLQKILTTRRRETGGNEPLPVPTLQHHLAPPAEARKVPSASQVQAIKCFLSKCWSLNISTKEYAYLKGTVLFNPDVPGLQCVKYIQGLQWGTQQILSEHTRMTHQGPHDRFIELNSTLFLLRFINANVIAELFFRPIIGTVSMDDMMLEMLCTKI
# DAX1 inh-2: inhibitors of DAX1 repression of SF-1 activated StAR promoter. HEK293T StAR-luciferase reporter, SF-1/DAX-1 repression relief. inhibition, % at 6.8 µM. hit rate 1.1% among 370,000. AID 652010;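 active = inhibition above the mean over all tested compounds plus 3 SD, cut at about 3.6% in these data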;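 also: 0% = DAX-1 cells with DMSO and 100% = cells lacking DAX-1 with DMSO; higher inhibition means more luminescence from relief of DAX-1 repression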
# hcDAF12 agonist: activators of H. contortus DAF-12 nuclear receptor. activation, % at 6.8 µM. hit rate 1.4% among 370,000. HEK293 hcDAF-12 lit1-tk-luc reporter, luminescence; 0% DMSO, 100% Δ7-dafachronic acid. AID 652067;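 active = activation above the mean of all tested compounds plus 3 SD, cut at about 5.5% in these data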;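 also: 100% = response to 3 µM Δ7-dafachronic acid high control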
# ssDAF12 agonist: S. stercoralis DAF-12 activation, primary screen | HEK293 ssDAF-12/GRIP1 lit1-tk-luc reporter, luminescence; % of 3 µM dafachronic acid response | activation, % at 6.8 µM | hit rate 1% among 370,000 | AID 652126;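 active = activation above the mean over all tested compounds plus 3 SD, cut at about 0.9% in these data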;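 also: 0% = DMSO-only wells and 100% = 3 µM delta7-dafachronic acid wells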
# hgDAF12 agonist: activates the H. glycines DAF-12 receptor ligand-binding domain; activation, % at 6.8 µM; hit rate 1.8% among 370,000; HEK293 GAL4-hgDAF12 UAS-luciferase reporter, agonist luminescence; normalized to butyrate control;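 active = activation above a cutoff set at the mean of all screened compounds plus 3 SD, cut at about 10% in these data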;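 also: 0% = DMSO wells and 100% = sodium butyrate wells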
# * = called active by the depositor; nt = no result shown. Rows were chosen to be rich in hits. Some 4.1% of all compounds tested hit in one or more screens of this group.
SMILES,DAX1 inh-1,DAX1 inh-2,hcDAF12 agonist,ssDAF12 agonist,hgDAF12 agonist
C/C(=N/NC(=O)c1ccccc1)C(=O)O,0,1,1,-1,-1
COc1cc(OC)c2c(O)c3c(=O)cc(C)oc3c(-c3c(OC)cc4cc5c(c(O)c4c3O)C(=O)CC(C)(O)O5)c2c1 (centres undefined),nt,1,-2,-1,6
CSc1ccc(CCNC(=O)Cn2ncc3c([nH]c4ccccc43)c2=O)cc1,1,0,0,-1,1
CCN(CC(=O)NCc1cccs1)C(=O)c1ccc(NS(=O)(=O)c2cccc([N+](=O)[O-])c2)cc1,4.8*,1,1,-1,0
Cc1c(Cc2ccccc2)c(=O)oc2cc(OC(C)C(=O)NCC3CCC(C(=O)O)CC3)c(Cl)cc12 (centres undefined),4.6*,0,-2,-2,0
O=C(Nc1cccc(-c2cnc3ccccc3n2)c1)c1ccco1,0,0,-1,-1,1
COC(=O)c1cc2c(c3c4cc(C)ccc4n(S(=O)(=O)c4ccc(OC)cc4)c13)C(=O)N(Cc1ccc(C(F)(F)F)cc1)C2,nt,0,1,-1,0
O=C(Nc1ccc(Br)cc1Br)Nc1cccc2[nH]c([C@@H]3O[C@H](CO)[C@@H](O)[C@H](O)[C@H]3O)nc12,nt,1,0,0.9*,5
CCOC(=O)N1CCC(n2c(SCC(=O)NCCC3=CCCCC3)nc3ccccc3c2=O)CC1,4.4*,-1,-4,-2,-2
CC1(C)CC(=O)C(CC(=O)NC2CCCc3ccccc32)C(=O)C1 (centres undefined),6.1*,0,-1,-1,-1
O=C(O)C1CCC(Cn2c(SCc3cc(=O)n4ccccc4n3)nc3ccsc3c2=O)CC1 (centres undefined),5.0*,0,-2,-2,0
c1cncc(CNc2cccc(-c3nc4ccccc4[nH]3)c2)c1,-1,1,4,-1,11*
Cc1ccccc1NC(=O)n1ncc2cc(Cl)ccc21,-1,0,-2,-1,0
Cc1ccc(C)c(N(C)C(=O)COc2cc(=O)n(C)c3ccccc23)c1,4.8*,1,-2,-1,-3
Oc1ccc(-c2cc(-c3ccc(O)cc3)nc(-c3ccccc3)n2)cc1,2,-1,-2,-2,2
CC(OC(=O)c1ccc2ncsc2c1)C(=O)Nc1cccc(Cl)c1 (centres undefined),-1,1,-1,-1,-2
O=C1C=CC(=O)N1CCNc1ncc(C(F)(F)F)cc1Cl,-2,-2,-4,-1,-6
CCCC(=O)Nc1nnc(S(=O)(=O)N(CC(C)C)c2ccccc2)s1,0,0,0,-1,0
Cc1ccc(-c2nc3ccccc3c(=O)n2N)cc1,0,1,4,1,3
COc1ccc(N/C=C\C(=O)c2ccc3ccccc3c2)cc1,-1,0,0,-1,1
COc1ccc(-c2c(C(=O)c3ccccc3)[nH]c(N)c2C(=O)NCCc2c[nH]c3ccccc23)cc1,nt,0,0,0,12*
Oc1ccc(/C=N\Nc2cc(N3CCOCC3)nc(N3CCOCC3)n2)c(O)c1,-2,-1,-2,-2,-1
Cc1cccnc1NC(=O)Nc1cccc(F)c1,2,2,4,0,11*
O=C(/C=C/Nc1ccc(F)c(Cl)c1)c1ccccc1,2,2,6.3*,0,6
CCC(=O)Nc1cccc(-c2nc3ccc(C)cc3o2)c1,3,1,2,0,5
SMILES,DAX1 inh-1,DAX1 inh-2,hcDAF12 agonist,ssDAF12 agonist,hgDAF12 agonist
CCC(Cc1ccccc1)NC(=O)Cn1ncc2ccsc2c1=O (centres undefined),0,0,5.9*,1.0*,11*
COc1cccc2c(=O)c3ccccc3oc12,4.5*,1,0,-1,5
Cc1nnc(SC(C)C(=O)NC2CCCCC2C)n1N (centres undefined),4.3*,0,-2,-1,-1
O=C1C(=O)N(c2ccc(O)cc2)C(c2ccccc2[N+](=O)[O-])/C1=C(\O)c1ccccc1 (centres undefined),2,0,5,2.2*,3
CC(C)(C)OC(=O)N1CC2(CCCCC2)CC1Cc1ccc(C(F)(F)F)cc1 (centres undefined),1,0,1,-1,-1
CCn1cc(C(=O)N2CCN(c3ccc(F)cc3)CC2)c(=O)c2ccc(C)nc21,nt,1,-2,-1,1
COC(=O)CCN1CCSCCS1(=O)=O,nt,0,-1,-1,0
CCCCN(C(C)=O)C1CC(=O)N(c2ccc(OCCC)cc2)C1=O (centres undefined),8.6*,0,0,-1,1
